Screening results (PubChem BioAssay)
MEKK3 PB1 HTS: MEKK3-MEK5 PB1 interaction, increase or decrease | bead-based flow cytometry, Alexa488-MEK5 binding to MEKK3; actives lie on both sides; 0 = blocked by unlabeled MEK5, 100 = vehicle | Q99759 | binding response (% of control), % at 10 µM | 290,000 compounds, 1.4% hits;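 active = binding response more than 3 SD above or below the average of its plate-row segment, actives on both sides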;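 note: Alexa488 bead fluorescence after subtracting the streptavidin-only scavenger bead signal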
GRK2 aptamer HTS: human GRK2 inhibition via aptamer displacement; inhibition of aptamer binding, % at 10 µM; 330,000 compounds, 0.59% hits; bead flow cytometry, FAM-aptamer displacement from GRK2; P25098; AID 488847;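 active = inhibition of aptamer binding above 40%, roughly 3 SD of noise, on plates passing a quality check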;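 note: median bead fluorescence of bound FAM aptamer so fluorescent compounds give negative values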
Target sequence (P25098 whole entry, looked up): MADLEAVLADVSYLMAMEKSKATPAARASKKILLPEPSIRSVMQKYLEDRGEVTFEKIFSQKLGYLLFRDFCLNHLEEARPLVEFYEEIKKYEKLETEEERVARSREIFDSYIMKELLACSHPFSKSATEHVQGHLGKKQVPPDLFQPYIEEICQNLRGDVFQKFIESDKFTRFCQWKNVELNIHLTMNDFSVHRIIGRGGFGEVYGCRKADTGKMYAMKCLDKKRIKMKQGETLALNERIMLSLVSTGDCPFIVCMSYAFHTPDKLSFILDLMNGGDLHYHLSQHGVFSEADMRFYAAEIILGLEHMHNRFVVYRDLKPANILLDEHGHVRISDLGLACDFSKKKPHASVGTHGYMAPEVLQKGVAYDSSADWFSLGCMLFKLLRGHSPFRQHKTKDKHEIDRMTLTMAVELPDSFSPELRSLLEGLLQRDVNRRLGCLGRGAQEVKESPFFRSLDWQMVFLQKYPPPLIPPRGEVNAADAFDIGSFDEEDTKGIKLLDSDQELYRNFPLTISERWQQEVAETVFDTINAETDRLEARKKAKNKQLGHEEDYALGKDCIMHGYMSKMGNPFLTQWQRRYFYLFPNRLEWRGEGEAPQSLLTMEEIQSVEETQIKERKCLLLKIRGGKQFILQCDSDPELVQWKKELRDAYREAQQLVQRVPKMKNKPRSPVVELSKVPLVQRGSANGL
MEKK2mut PB1 HTS: signal of MEK5 binding to mutant human MEKK2 PB1 domain | bead flow cytometry, Alexa488-MEK5 binding to MEKK2 mutant | percent response, % at 10 µM | 290,000 compounds, 0.35% hits | AID 1530; in the data active = percent response above about 24%, passing the limit was not always enough
MEKK2wt PB1 HTS: raises or lowers MEK5 binding to wildtype human MEKK2 PB1 domain | bead flow cytometry, Alexa488-MEK5 binding to MEKK2 WT; actives lie on both sides | binding response (% of control), % at 10 µM | 290,000 compounds, 1.1% hits | AID 1531; in the data active = binding response below about 67% or above about 130%
MEKK2wt confirm: raises or lowers MEK5 binding to wildtype human MEKK2, retest; binding response (% of control), % at 10 µM; shares compounds with MEKK3 PB1 HTS; bead flow cytometry, Alexa488-MEK5 binding to MEKK2 WT; actives lie on both sides; 5,900 compounds, 2.4% hits; AID 1892; in the data active = binding response below about 16% or above about 210%; inactive = in between
MEKK2mut-MEK5: signal of MEK5 binding to mutant human MEKK2, retest. shares compounds with MEKK3 PB1 HTS. bead flow cytometry, Alexa488-MEK5 binding to MEKK2 mutant. percent response, % at 10 µM. 5,900 compounds, 2% hits. AID 1893; in the data active = percent response mostly above about 71%, no sharp cut-off; inactive = mostly below about 38%;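 note: higher means compound restores mutant binding toward wildtype level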
MEKK3 confirm: MEKK3-MEK5 PB1 inhibition, single concentration confirmation; shares compounds with MEKK3 PB1 HTS; 5,900 compounds, 1.8% hits; bead flow cytometry, Alexa488-MEK5 binding to MEKK3; stronger effect = lower value; binding response (% of control), % at 10 µM; AID 1894;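 active = binding response below 72% of control, or above a set upper limit, though filed actives all read lower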
Large screens that a line does not name were inactive (follow-up assays come after a bar, where shown); [ ] = another dose, or the depositor's remark. Only some compounds are listed: those with a hit (about 2.5% of all), similar ones and a draw of the others.

CCS(=O)(=O)c1ccc(O)c(NC(=O)COc2ccc(C)cc2)c1	MEKK3 PB1 HTS 154 | MEKK2wt confirm inactive | MEKK2mut-MEK5 inactive | MEKK3 confirm inactive
COCCNc1nnc(SCC(=O)Nc2cc(-c3ccccc3)nn2-c2ccccc2)s1	MEKK3 PB1 HTS 68.0[inhibitor] | MEKK2wt confirm inactive | MEKK2mut-MEK5 inactive | MEKK3 confirm inactive
O=C(N/N=C/c1c[nH]c2ccccc12)c1cc(-c2ccc(-c3ccccc3)cc2)n[nH]1	none
COCCC(=O)N1CCC(Oc2ccc(C(=O)N3CCC[C@H]3CO)cc2)CC1	none
CCN(c1ccccc1)S(=O)(=O)c1cc2c(cc1C)NC(=O)CO2	none
O=C(NCCCn1ccnc1)/C(=C/c1ccco1)NC(=O)c1ccco1	MEKK3 PB1 HTS 66.0[inhibitor] | MEKK2wt confirm inactive | MEKK2mut-MEK5 inactive | MEKK3 confirm inactive
O=C(NCc1ccon1)c1ccc(OC2CCN(CCc3ccccc3)CC2)cc1	none
O=C(COC(=O)CNC(=O)c1ccc(Cl)cc1)Nc1ccc(Cl)cn1	none (no result: MEKK3 PB1 HTS, MEKK2mut PB1 HTS, MEKK2wt PB1 HTS)
O=C(c1ccco1)N1CCN(C(=O)c2ccc(COc3ccc4c(c3)CCC4)o2)CC1	MEKK3 PB1 HTS 0.0[inhibitor], MEKK2wt PB1 HTS -4.0[inhibitor] | MEKK2wt confirm inactive | MEKK2mut-MEK5 inactive | MEKK3 confirm inactive
CC(NC(=O)/C=C/c1ccco1)c1nc2ccccc2n1Cc1ccccc1F (stereo not given)	MEKK3 PB1 HTS 135 | MEKK2wt confirm inactive | MEKK2mut-MEK5 inactive | MEKK3 confirm inactive
COc1ccc(/C=C/c2noc(-c3ccccc3O)n2)cc1	MEKK3 PB1 HTS 131 | MEKK2wt confirm inactive | MEKK2mut-MEK5 inactive | MEKK3 confirm inactive
COCCCN1C(=O)C(=O)/C(=C(/O)c2ccccc2)C1c1ccc(N(C)C)cc1 (stereo not given)	MEKK2mut PB1 HTS 223, MEKK2wt PB1 HTS 152 | MEKK2wt confirm inactive | MEKK2mut-MEK5 inactive | MEKK3 confirm inactive
Cc1cc(C)n(-c2ccc(C(=O)NC(C)C)cc2)n1	MEKK3 PB1 HTS -1.0[inhibitor], MEKK2wt PB1 HTS -5.0[inhibitor] | MEKK2wt confirm inactive | MEKK2mut-MEK5 inactive | MEKK3 confirm inactive
CC1(C)NC(=O)N(CCOc2ccc([N+](=O)[O-])cc2)C1=O	MEKK3 PB1 HTS 42.0[inhibitor] | MEKK2wt confirm inactive | MEKK2mut-MEK5 inactive | MEKK3 confirm inactive
O=c1[nH]ncc(N/N=C\c2cccnc2)c1Cl	none
CCOc1ccc(/C=c2\sc3nc(-c4ccco4)nn3c2=O)cc1OCC	none
CCn1cc(Br)c(C(=O)Nc2ccc(Cl)c(Cl)c2)n1	none
O=C1/C(=C/c2ccc([N+](=O)[O-])cc2)C=C(c2ccccc2)N1c1ccccc1	none
CCN(CC)c1ccc(/C=C(\C#N)c2ccccn2)cc1	none
CC(C)CCN1CCN=C1Nc1ccccc1	none
O=C(/C=C/c1cccc([N+](=O)[O-])c1)Nc1ccccc1N1CCOCC1	none
Cc1cc(C)cc(NC(=O)CCCCCN2C(=O)[C@@H]3Cc4ccccc4CN3C2=O)c1	none
Cn1cc(CN2CCC(C(=O)N3CCCCC3)CC2)c(-c2ccccc2F)n1	none
CC1=C(C(N)=O)C(c2ccccc2)n2nc(-c3ccncc3)nc2N1 (stereo not given)	none
Cn1c(CC(=O)Nc2ccc(F)cc2)c(Sc2ccccc2)c2ccccc21	MEKK2mut PB1 HTS 54 | MEKK2wt confirm inactive | MEKK2mut-MEK5 inactive | MEKK3 confirm inactive
COc1ccc(-n2cc(CNCCc3ncc(C)[nH]3)c(-c3ccccc3Cl)n2)cc1	MEKK2wt PB1 HTS 153 | MEKK2wt confirm inactive | MEKK2mut-MEK5 inactive | MEKK3 confirm inactive
CCOC(=O)C(C(=O)Nc1cccc(C)c1)C1CCCCC1 (stereo not given)	MEKK2wt PB1 HTS -4.0[inhibitor] | MEKK2wt confirm inactive | MEKK2mut-MEK5 inactive | MEKK3 confirm inactive
CCOc1ccc(N/C=C\C(=O)c2ccc3c(c2)OCO3)cc1	none
CCOC(=O)c1c(C)n(-c2ccc(C)cc2)c2ccc(O)c(CN(C)C)c12	MEKK2wt PB1 HTS 138 | MEKK2wt confirm inactive | MEKK2mut-MEK5 inactive | MEKK3 confirm inactive
CCN1CCN(c2cc(C)c3cc(NC(=S)NCCN(C)C)ccc3n2)CC1	none
Nc1ccc(Sc2cc(Cl)nc(N)n2)cc1	none
O=C(Nc1ccccc1C(=O)N1CCCCCC1)c1cccc([N+](=O)[O-])c1	none
CCCCN1CNC(=S)N(Cc2ccccc2)C1	MEKK3 PB1 HTS 130.0 | MEKK2wt confirm inactive | MEKK2mut-MEK5 inactive | MEKK3 confirm inactive
N#C/C(C(=O)NCc1ccccc1)=C1/SC(Cc2ccc(Cl)cc2)C(=O)N1c1ccccc1 (stereo not given)	none
COCc1nnc(NS(=O)(=O)c2ccc(C)cc2)s1	MEKK3 PB1 HTS 0.0[inhibitor], MEKK2wt PB1 HTS 0.0[inhibitor] | MEKK2wt confirm inactive | MEKK2mut-MEK5 inactive | MEKK3 confirm inactive
O=C(O)c1cc(N/N=C/c2ccc(OCc3ccccc3)cc2)ccc1Cl	MEKK2mut PB1 HTS 134.0, MEKK2wt PB1 HTS 186.0 | MEKK2wt confirm inactive | MEKK2mut-MEK5 inactive | MEKK3 confirm inactive
Cn1c(N)c(C(=O)CSc2nnc(-c3ccccc3F)n2N)c(=O)n(C)c1=O	MEKK3 PB1 HTS 47[inhibitor] | MEKK2wt confirm inactive | MEKK2mut-MEK5 inactive | MEKK3 confirm inactive
CCOc1ccc(C(=O)NCC(c2cccs2)N(C)C)cc1OCC (stereo not given)	MEKK3 PB1 HTS 70[inhibitor] | MEKK2wt confirm inactive | MEKK2mut-MEK5 inactive | MEKK3 confirm inactive
Cc1cc(C)c2sc(N(CCCN(C)C)C(=O)c3ccc(Br)s3)nc2c1	MEKK2wt PB1 HTS 189 | MEKK2wt confirm inactive | MEKK2mut-MEK5 inactive | MEKK3 confirm inactive
CCC(=O)c1ccc(OCC(=O)OCC(=O)NCCCc2ccccc2)cc1	none (no result: MEKK3 PB1 HTS, MEKK2mut PB1 HTS, MEKK2wt PB1 HTS)
Cc1ccc2[nH]c(=O)c(COC(=O)C3CCCCC3)cc2c1	MEKK3 PB1 HTS 129.0 | MEKK2wt confirm inactive | MEKK2mut-MEK5 inactive | MEKK3 confirm inactive
C#CCOCCOCCOCCNc1nc(N2CCN(C(=O)[C@H](CCC(=O)O)n3cc(C(N)CC(C)C)nn3)CC2)nc(N2CCN(C(=O)[C@H](Cc3ccc(O)cc3)n3cc(C(N)CC(C)C)nn3)CC2)n1 (stereo not given in full)	none
CCCCC(=O)NCc1ccc2c(c1)cc(C)n2C	none
Cc1ccccc1N(C(=O)Cc1c[nH]c2ccccc12)C(C(=O)NC1CCCCC1)c1ccco1 (stereo not given)	none
O=C(NCCN1C(=O)S/C(=C\c2ccc(OC(F)F)cc2)C1=O)C1=COCCO1	none (no result: MEKK3 PB1 HTS, MEKK2mut PB1 HTS, MEKK2wt PB1 HTS)
